# What was measured:
# Experiment in all cases: PBM; 200 nM protein, PBS
# Settings in all cases: dsDNA, one strand shown
# HOXA7 = HOXA7 (Homo sapiens, UniProt P31268 116-202, W177C)
# SIX6 = molecular target: T1, SIX6 (Homo sapiens, UniProt O95475 114-200, H141N)
# T1 sequence: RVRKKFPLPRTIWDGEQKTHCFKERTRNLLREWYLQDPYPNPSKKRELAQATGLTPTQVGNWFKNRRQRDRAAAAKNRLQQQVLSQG
# HOXA4 [1] = molecular target: HOXA4 (Homo sapiens, UniProt Q00056 201-287, W262R)
# HOXA4 [2] = molecular target: HOXA4 (Homo sapiens, UniProt Q00056 201-287, R217L)
# Chain of HOXA4 (Homo sapiens, UniProt Q00056 201-287, R217L) (Q00056 201-287 R217L): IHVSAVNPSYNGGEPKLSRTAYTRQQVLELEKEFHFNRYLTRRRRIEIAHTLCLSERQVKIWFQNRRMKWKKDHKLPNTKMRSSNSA
# HOXA4 [3] = molecular target: HOXA4 (Homo sapiens, UniProt Q00056 201-287)
# Chain of HOXA4 (Homo sapiens, UniProt Q00056 201-287) (Q00056 201-287): as the sequence (Q00056 201-287 R217L) above, with L17R counted along it
# VENTX = molecular target: T2, VENTX (Homo sapiens, UniProt O95231 78-163)
# T2 sequence: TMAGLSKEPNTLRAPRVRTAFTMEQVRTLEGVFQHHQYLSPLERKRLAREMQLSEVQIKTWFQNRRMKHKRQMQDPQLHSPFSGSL
# CRX [4] = molecular target: CRX (Homo sapiens, UniProt O43186 26-111)
# Chain of CRX (Homo sapiens, UniProt O43186 26-111) (O43186 26-111): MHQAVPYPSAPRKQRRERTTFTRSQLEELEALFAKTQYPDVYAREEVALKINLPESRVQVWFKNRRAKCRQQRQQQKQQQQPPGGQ
# CRX [5] = molecular target: CRX (Homo sapiens, UniProt O43186 26-111, E42D)
# Chain of CRX (Homo sapiens, UniProt O43186 26-111, E42D) (O43186 26-111 E42D): as the sequence (O43186 26-111) above, with E17D counted along it
# CRX [6] = molecular target: CRX (Homo sapiens, UniProt O43186 26-111, R41L)
# Chain of CRX (Homo sapiens, UniProt O43186 26-111, R41L) (O43186 26-111 R41L): as the sequence (O43186 26-111) above, with R16L counted along it
# HOXB9 [7] = molecular target: HOXB9 (Homo sapiens, UniProt P17482 171-250, T197M)
# Chain of HOXB9 (Homo sapiens, UniProt P17482 171-250, T197M) (P17482 171-250 T197M): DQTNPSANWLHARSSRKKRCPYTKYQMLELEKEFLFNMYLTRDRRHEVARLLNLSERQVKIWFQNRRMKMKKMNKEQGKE
# HOXB6 [8] = molecular target: HOXB6 (Homo sapiens, UniProt P17509 132-218, K202E)
# Chain of HOXB6 (Homo sapiens, UniProt P17509 132-218, K202E) (P17509 132-218 K202E): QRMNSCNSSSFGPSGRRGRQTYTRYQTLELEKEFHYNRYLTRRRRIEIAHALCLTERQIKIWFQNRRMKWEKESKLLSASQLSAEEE
# HOXC9 [9] = molecular target: HOXC9 (Homo sapiens, UniProt P31274 178-260, R222W)
# Chain of HOXC9 (Homo sapiens, UniProt P31274 178-260, R222W) (P31274 178-260 R222W): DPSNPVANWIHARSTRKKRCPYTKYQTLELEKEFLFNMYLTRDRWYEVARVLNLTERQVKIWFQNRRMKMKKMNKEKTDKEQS
# HOXB6 [10] = molecular target: HOXB6 (Homo sapiens, UniProt P17509 132-218)
# Chain of HOXB6 (Homo sapiens, UniProt P17509 132-218) (P17509 132-218): as the sequence (P17509 132-218 K202E) above, with E71K counted along it
# VAX1 [11] = molecular target: VAX1 (Homo sapiens, UniProt Q5SQQ9 86-172)
# Chain of VAX1 (Homo sapiens, UniProt Q5SQQ9 86-172) (Q5SQQ9 86-172): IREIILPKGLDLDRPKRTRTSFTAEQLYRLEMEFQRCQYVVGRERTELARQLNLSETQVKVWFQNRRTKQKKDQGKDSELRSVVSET
# VAX1 [12] = molecular target: VAX1 (Homo sapiens, UniProt Q5SQQ9 86-172, K157R)
# Chain of VAX1 (Homo sapiens, UniProt Q5SQQ9 86-172, K157R) (Q5SQQ9 86-172 K157R): as the sequence (Q5SQQ9 86-172) above, with K72R counted along it
# HOXB9 [13] = molecular target: HOXB9 (Homo sapiens, UniProt P17482 171-250)
# Chain of HOXB9 (Homo sapiens, UniProt P17482 171-250) (P17482 171-250): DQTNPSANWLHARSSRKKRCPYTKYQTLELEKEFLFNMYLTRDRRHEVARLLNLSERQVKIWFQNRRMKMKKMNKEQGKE
# HOXB9 [14] = molecular target: HOXB9 (Homo sapiens, UniProt P17482 171-250, R186Q)
# Chain of HOXB9 (Homo sapiens, UniProt P17482 171-250, R186Q) (P17482 171-250 R186Q): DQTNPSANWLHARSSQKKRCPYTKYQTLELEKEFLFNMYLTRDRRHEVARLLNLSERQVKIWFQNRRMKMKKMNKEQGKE
# HOXC9 [15] = molecular target: HOXC9 (Homo sapiens, UniProt P31274 178-260, K195R)
# Chain of HOXC9 (Homo sapiens, UniProt P31274 178-260, K195R) (P31274 178-260 K195R): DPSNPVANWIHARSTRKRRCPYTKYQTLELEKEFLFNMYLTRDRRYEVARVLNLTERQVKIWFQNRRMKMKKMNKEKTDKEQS
# HOXC9 [16] = molecular target: HOXC9 (Homo sapiens, UniProt P31274 178-260)
# Chain of HOXC9 (Homo sapiens, UniProt P31274 178-260) (P31274 178-260): as the sequence (P31274 178-260 R222W) above, with W45R counted along it
# HOXC9 [17] = molecular target: HOXC9 (Homo sapiens, UniProt P31274 178-260, R193K)
# Chain of HOXC9 (Homo sapiens, UniProt P31274 178-260, R193K) (P31274 178-260 R193K): as the sequence (P31274 178-260 R222W) above, with R16K, W45R counted along it
# Chain of HOXA4 (Homo sapiens, UniProt Q00056 201-287, W262R) (Q00056 201-287 W262R): as the sequence (Q00056 201-287 R217L) above, with L17R, W62R counted along it
# Chain of HOXA7 (P31268 116-202 W177C): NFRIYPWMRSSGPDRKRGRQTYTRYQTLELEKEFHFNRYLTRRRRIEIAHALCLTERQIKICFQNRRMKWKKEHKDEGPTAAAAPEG
sequence,measurement,setting,value
GAGCTGGC,binding signal,HOXA7,"8.35 upbm affinity estimate (log intensity, higher = more binding, comparable within an allelic series)"
CGCACGCC,binding signal,SIX6,"8.95 upbm affinity estimate (log intensity, higher = more binding, comparable within an allelic series)"
GCAGGCGC,binding signal,HOXA4 [1],"9.8 upbm affinity estimate (log intensity, higher = more binding, comparable within an allelic series)"
same,binding signal,HOXA4 [2],"9.64 upbm affinity estimate (log intensity, higher = more binding, comparable within an allelic series)"
same,binding signal,HOXA4 [3],"9.74 upbm affinity estimate (log intensity, higher = more binding, comparable within an allelic series)"
TCCCCCCA,binding signal,HOXA4 [1],"9.6 upbm affinity estimate (log intensity, higher = more binding, comparable within an allelic series)"
same,binding signal,HOXA4 [2],"9.7 upbm affinity estimate (log intensity, higher = more binding, comparable within an allelic series)"
same,binding signal,HOXA4 [3],"9.81 upbm affinity estimate (log intensity, higher = more binding, comparable within an allelic series)"
CCTAGCTC,binding signal,HOXA4 [1],"9.86 upbm affinity estimate (log intensity, higher = more binding, comparable within an allelic series)"
same,binding signal,VENTX,"8.47 upbm affinity estimate (log intensity, higher = more binding, comparable within an allelic series)"
same,binding signal,HOXA4 [2],"9.83 upbm affinity estimate (log intensity, higher = more binding, comparable within an allelic series)"
same,binding signal,HOXA4 [3],"9.82 upbm affinity estimate (log intensity, higher = more binding, comparable within an allelic series)"
same,binding signal,HOXA7,"8.42 upbm affinity estimate (log intensity, higher = more binding, comparable within an allelic series)"
CCGAGACC,binding signal,HOXA4 [1],"9.83 upbm affinity estimate (log intensity, higher = more binding, comparable within an allelic series)"
same,binding signal,HOXA4 [2],"9.77 upbm affinity estimate (log intensity, higher = more binding, comparable within an allelic series)"
same,binding signal,HOXA4 [3],"9.83 upbm affinity estimate (log intensity, higher = more binding, comparable within an allelic series)"
CCGAGCCG,binding signal,HOXA7,"8.22 upbm affinity estimate (log intensity, higher = more binding, comparable within an allelic series)"
AGGGTCCC,binding signal,HOXA4 [1],"9.9 upbm affinity estimate (log intensity, higher = more binding, comparable within an allelic series)"
same,binding signal,HOXA4 [2],"9.79 upbm affinity estimate (log intensity, higher = more binding, comparable within an allelic series)"
same,binding signal,HOXA4 [3],"9.74 upbm affinity estimate (log intensity, higher = more binding, comparable within an allelic series)"
AGGCCCGC,binding signal,CRX [4],"8.17 upbm affinity estimate (log intensity, higher = more binding, comparable within an allelic series)"
same,binding signal,CRX [5],"8.1 upbm affinity estimate (log intensity, higher = more binding, comparable within an allelic series)"
same,binding signal,CRX [6],"8.27 upbm affinity estimate (log intensity, higher = more binding, comparable within an allelic series)"
AGAGCGCG,binding signal,CRX [4],"8.2 upbm affinity estimate (log intensity, higher = more binding, comparable within an allelic series)"
same,binding signal,CRX [5],"8.22 upbm affinity estimate (log intensity, higher = more binding, comparable within an allelic series)"
same,binding signal,CRX [6],"8.22 upbm affinity estimate (log intensity, higher = more binding, comparable within an allelic series)"
AATTATTA,binding signal,HOXB9 [7],"10.1 upbm affinity estimate (log intensity, higher = more binding, comparable within an allelic series)"
same,binding signal,HOXB6 [8],"10.1 upbm affinity estimate (log intensity, higher = more binding, comparable within an allelic series)"
same,binding signal,HOXA4 [2],"12 upbm affinity estimate (log intensity, higher = more binding, comparable within an allelic series)"
same,binding signal,HOXC9 [9],"11.1 upbm affinity estimate (log intensity, higher = more binding, comparable within an allelic series)"
same,binding signal,HOXA7,"8.91 upbm affinity estimate (log intensity, higher = more binding, comparable within an allelic series)"
same,binding signal,HOXB6 [10],"11.8 upbm affinity estimate (log intensity, higher = more binding, comparable within an allelic series)"
GCCGTCGC,binding signal,CRX [4],"8.32 upbm affinity estimate (log intensity, higher = more binding, comparable within an allelic series)"
same,binding signal,CRX [5],"8.21 upbm affinity estimate (log intensity, higher = more binding, comparable within an allelic series)"
same,binding signal,CRX [6],"8.17 upbm affinity estimate (log intensity, higher = more binding, comparable within an allelic series)"
ACAATTAT,binding signal,HOXB9 [7],"9.96 upbm affinity estimate (log intensity, higher = more binding, comparable within an allelic series)"
same,binding signal,HOXB6 [8],"9.99 upbm affinity estimate (log intensity, higher = more binding, comparable within an allelic series)"
ACCGTCCG,binding signal,CRX [4],"8.31 upbm affinity estimate (log intensity, higher = more binding, comparable within an allelic series)"
same,binding signal,CRX [5],"8.44 upbm affinity estimate (log intensity, higher = more binding, comparable within an allelic series)"
same,binding signal,CRX [6],"8.35 upbm affinity estimate (log intensity, higher = more binding, comparable within an allelic series)"
CCCCCAGC,binding signal,VENTX,"8.03 upbm affinity estimate (log intensity, higher = more binding, comparable within an allelic series)"
same,binding signal,VAX1 [11],"7.08 upbm affinity estimate (log intensity, higher = more binding, comparable within an allelic series)"
same,binding signal,HOXA7,"8.17 upbm affinity estimate (log intensity, higher = more binding, comparable within an allelic series)"
same,binding signal,VAX1 [12],"6.96 upbm affinity estimate (log intensity, higher = more binding, comparable within an allelic series)"
AAGCTGGC,binding signal,HOXA7,"8.3 upbm affinity estimate (log intensity, higher = more binding, comparable within an allelic series)"
GCGAGCGC,binding signal,HOXB9 [7],"8.46 upbm affinity estimate (log intensity, higher = more binding, comparable within an allelic series)"
same,binding signal,HOXB9 [13],"8.32 upbm affinity estimate (log intensity, higher = more binding, comparable within an allelic series)"
same,binding signal,HOXB9 [14],"8.42 upbm affinity estimate (log intensity, higher = more binding, comparable within an allelic series)"
GCCAGCCC,binding signal,HOXC9 [15],"9.67 upbm affinity estimate (log intensity, higher = more binding, comparable within an allelic series)"
same,binding signal,SIX6,"9.06 upbm affinity estimate (log intensity, higher = more binding, comparable within an allelic series)"
same,binding signal,HOXC9 [16],"9.67 upbm affinity estimate (log intensity, higher = more binding, comparable within an allelic series)"
same,binding signal,HOXC9 [17],"9.67 upbm affinity estimate (log intensity, higher = more binding, comparable within an allelic series)"
same,binding signal,VAX1 [11],"7.02 upbm affinity estimate (log intensity, higher = more binding, comparable within an allelic series)"
same,binding signal,HOXC9 [9],"9.62 upbm affinity estimate (log intensity, higher = more binding, comparable within an allelic series)"
same,binding signal,VAX1 [12],"7.16 upbm affinity estimate (log intensity, higher = more binding, comparable within an allelic series)"
CGACGCGA,binding signal,VENTX,"8.03 upbm affinity estimate (log intensity, higher = more binding, comparable within an allelic series)"
GCCGGTCC,binding signal,CRX [4],"8.03 upbm affinity estimate (log intensity, higher = more binding, comparable within an allelic series)"
same,binding signal,CRX [5],"8.04 upbm affinity estimate (log intensity, higher = more binding, comparable within an allelic series)"
same,binding signal,CRX [6],"8.24 upbm affinity estimate (log intensity, higher = more binding, comparable within an allelic series)"
CGCAATTA,binding signal,HOXB6 [8],"9.82 upbm affinity estimate (log intensity, higher = more binding, comparable within an allelic series)"
same,binding signal,HOXA7,"8.67 upbm affinity estimate (log intensity, higher = more binding, comparable within an allelic series)"
same,binding signal,HOXB6 [10],"11.7 upbm affinity estimate (log intensity, higher = more binding, comparable within an allelic series)"
GCCAGACC,binding signal,HOXC9 [15],"9.5 upbm affinity estimate (log intensity, higher = more binding, comparable within an allelic series)"
same,binding signal,SIX6,"9.01 upbm affinity estimate (log intensity, higher = more binding, comparable within an allelic series)"
same,binding signal,HOXC9 [16],"9.48 upbm affinity estimate (log intensity, higher = more binding, comparable within an allelic series)"
same,binding signal,HOXC9 [17],"9.46 upbm affinity estimate (log intensity, higher = more binding, comparable within an allelic series)"
same,binding signal,HOXC9 [9],"9.66 upbm affinity estimate (log intensity, higher = more binding, comparable within an allelic series)"
CCAGGACC,binding signal,VENTX,"7.74 upbm affinity estimate (log intensity, higher = more binding, comparable within an allelic series)"
GCAATTAC,binding signal,HOXB6 [8],"9.75 upbm affinity estimate (log intensity, higher = more binding, comparable within an allelic series)"
same,binding signal,HOXA7,"8.74 upbm affinity estimate (log intensity, higher = more binding, comparable within an allelic series)"
same,binding signal,HOXB6 [10],"11.7 upbm affinity estimate (log intensity, higher = more binding, comparable within an allelic series)"
ATAATTGC,binding signal,HOXB9 [7],"10.2 upbm affinity estimate (log intensity, higher = more binding, comparable within an allelic series)"
same,binding signal,HOXC9 [15],"12.6 upbm affinity estimate (log intensity, higher = more binding, comparable within an allelic series)"
same,binding signal,HOXB6 [8],"9.97 upbm affinity estimate (log intensity, higher = more binding, comparable within an allelic series)"
same,binding signal,HOXB9 [13],"11.7 upbm affinity estimate (log intensity, higher = more binding, comparable within an allelic series)"
same,binding signal,HOXB9 [14],"11.5 upbm affinity estimate (log intensity, higher = more binding, comparable within an allelic series)"
same,binding signal,HOXA7,"8.84 upbm affinity estimate (log intensity, higher = more binding, comparable within an allelic series)"
same,binding signal,HOXB6 [10],"12 upbm affinity estimate (log intensity, higher = more binding, comparable within an allelic series)"
AATAATTG,binding signal,HOXB9 [7],"9.89 upbm affinity estimate (log intensity, higher = more binding, comparable within an allelic series)"
same,binding signal,HOXB9 [13],"11.3 upbm affinity estimate (log intensity, higher = more binding, comparable within an allelic series)"
same,binding signal,HOXB9 [14],"11.1 upbm affinity estimate (log intensity, higher = more binding, comparable within an allelic series)"
CTGCATTA,binding signal,HOXA7,"8.56 upbm affinity estimate (log intensity, higher = more binding, comparable within an allelic series)"
GTCCTGCA,binding signal,VENTX,"8.28 upbm affinity estimate (log intensity, higher = more binding, comparable within an allelic series)"
CCGCCCCC,binding signal,VENTX,"7.95 upbm affinity estimate (log intensity, higher = more binding, comparable within an allelic series)"
same,binding signal,HOXB6 [8],"8.84 upbm affinity estimate (log intensity, higher = more binding, comparable within an allelic series)"
same,binding signal,HOXB6 [10],"8.81 upbm affinity estimate (log intensity, higher = more binding, comparable within an allelic series)"
GCCGGCGA,binding signal,VAX1 [11],"6.87 upbm affinity estimate (log intensity, higher = more binding, comparable within an allelic series)"
same,binding signal,VAX1 [12],"7.26 upbm affinity estimate (log intensity, higher = more binding, comparable within an allelic series)"
CTCTCCAG,binding signal,VAX1 [11],"7 upbm affinity estimate (log intensity, higher = more binding, comparable within an allelic series)"
same,binding signal,VAX1 [12],"7.01 upbm affinity estimate (log intensity, higher = more binding, comparable within an allelic series)"
AGAGGACC,binding signal,HOXB6 [8],"9.07 upbm affinity estimate (log intensity, higher = more binding, comparable within an allelic series)"
same,binding signal,HOXB6 [10],"8.88 upbm affinity estimate (log intensity, higher = more binding, comparable within an allelic series)"
AGCTGCCT,binding signal,HOXA7,"8.25 upbm affinity estimate (log intensity, higher = more binding, comparable within an allelic series)"
CAGGCCGG,binding signal,HOXB6 [8],"8.91 upbm affinity estimate (log intensity, higher = more binding, comparable within an allelic series)"
same,binding signal,HOXB6 [10],"8.84 upbm affinity estimate (log intensity, higher = more binding, comparable within an allelic series)"
TAATTGTA,binding signal,HOXB6 [8],"10 upbm affinity estimate (log intensity, higher = more binding, comparable within an allelic series)"
CACGGCGG,binding signal,HOXB6 [8],"9.01 upbm affinity estimate (log intensity, higher = more binding, comparable within an allelic series)"
same,binding signal,HOXB6 [10],"8.99 upbm affinity estimate (log intensity, higher = more binding, comparable within an allelic series)"

# Reference: paper PMC11006913
